# Measurements taken from ChEMBL document CHEMBL3433997, “St. Jude Leishmania screening dataset” (2016).
# Target: Solute carrier family 2, facilitated glucose transporter member 1 (Homo sapiens) (UniProt P11166)
# Assay: ST_JUDE_LEISH: Cytotoxicity at 2uM final concentration against transgenic Leishmania Mexicana promastigotes LmGLUT1 that are glucose transport deficient and complemented with the human glucose transporter GLUT1. Activity is measured by DNA content using SYBR green in vitro
# Assay type: functional
# Chain of Solute carrier family 2, facilitated glucose transporter member 1 (Homo sapiens) (P11166 whole entry): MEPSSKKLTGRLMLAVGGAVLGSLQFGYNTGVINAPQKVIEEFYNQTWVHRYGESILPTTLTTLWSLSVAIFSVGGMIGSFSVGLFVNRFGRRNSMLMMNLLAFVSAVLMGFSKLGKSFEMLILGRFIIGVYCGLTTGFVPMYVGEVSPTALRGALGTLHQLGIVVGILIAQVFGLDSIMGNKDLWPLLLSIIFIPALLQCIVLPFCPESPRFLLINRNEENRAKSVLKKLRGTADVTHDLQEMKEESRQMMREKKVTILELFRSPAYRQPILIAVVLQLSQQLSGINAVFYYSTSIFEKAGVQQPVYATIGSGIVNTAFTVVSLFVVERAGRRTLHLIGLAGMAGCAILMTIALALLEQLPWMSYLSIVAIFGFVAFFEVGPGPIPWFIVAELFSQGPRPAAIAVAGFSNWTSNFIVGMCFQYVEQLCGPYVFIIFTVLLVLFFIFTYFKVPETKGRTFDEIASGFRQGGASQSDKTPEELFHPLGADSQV
row,SMILES,inhibition
1,O=C(/C=C/c1ccc(Cl)c(Cl)c1)NCCCCCCN1CCCN(C(=O)Nc2cc(F)cc(F)c2)CC1,0.71%
2,O=C1C(c2ccccc2)=C(Nc2ccc(Cl)cc2)c2ccccc21,1.6%
3,Cc1ccc(NC(=O)c2cn(-c3ccccc3)nc2-c2ccc(F)cc2)cc1[N+](=O)[O-],4.38%
4,CCNC(=O)c1ccc(-n2nc(C)cc2-c2ccccc2)cc1,2.66%
5,CSc1ccc(NC(=O)Nc2cc(C)nc3ccccc23)cc1,10.3%
6,Cn1cncc1C(=O)Nc1cccc(-c2cccc(-c3nc4ccccc4[nH]3)c2)c1,4.71%
7,Cc1ccc(O)cc1Nc1ccnc2ccc(C(C)(C)C)cc12,-2.04%
8,CO/C(=C\C=C\c1cc2cc(Cl)c(Cl)cc2[nH]1)C(=O)NC1CC2CCC(C1)N2C (stereo not given),0.15%
9,O=C(/C=C/c1ccccc1Cl)NC1CCC(CN2CCC(c3c[nH]c4ccncc34)CC2)CC1 (stereo not given),-0.19%
10,CN(c1ccccc1C(=O)Nc1ccccc1Oc1ccccc1)S(=O)(=O)c1ccccc1,0.02%
11,O=C(/C=C/c1ccc(Cl)c(Cl)c1)NCCCCCN1CC[C@H](NC(=O)/C=C/c2ccccc2)C1,0.76%
12,COc1ccc(Nc2ncc3c(-c4cccc(NC(=O)Cc5cccnc5)c4)c[nH]c3n2)cc1OC,-2.6%
13,O=C(COc1ccc(F)cc1)NC1CCN(c2ccnc3cc(Cl)ccc23)C1 (stereo not given),7.22%
14,O=S(=O)(c1cccc(Cl)c1F)N(CCC(O)(C(F)(F)F)C(F)(F)F)Cc1cccc(O)c1,5.8%
15,CC(=O)Nc1ccc(CNC2Cc3ccc(-c4ccc(Cl)c(Cl)c4)cc3C2)cc1 (stereo not given),-0.97%
16,COc1ccc(-c2nc(NCc3ccccc3)c3cc(OC)c(OC)cc3n2)cc1,10.8%
17,COc1ccc(-c2ccc(NC(=O)c3ccc(Cl)cc3)cc2)cc1CN1CCCN(C)CC1,5.26%
18,Cc1cccc2nc(-c3cccc(-c4cccc(CNCc5ccc(S(C)(=O)=O)cc5)c4)c3)[nH]c12,1.64%
19,CCCCCCCN(Cc1ccc(OC(C)(C)C(=O)OCC)cc1)C(=O)Nc1ccc(Cl)cc1OCC,3.65%
20,NC1=NC(c2ccccc2)(c2ccccn2)C(=O)N1CCCc1ccccc1 (stereo not given),6.44%

row,SMILES,inhibition
1,COc1cc(Nc2ccnc3cc(-c4ccncc4)ccc23)cc(OC)c1OC,11.4%
2,C=CCc1ccc(C2CCN(CCCCNC(=O)c3ccc(NC(=O)c4ccc(Cl)cc4)cc3)CC2)cc1,0.91%
3,Cc1cc(OCCCN2CCCC2)ccc1NC(=O)COc1ccc(Cl)cc1C(=O)c1cc(C#N)cc(C(F)(F)F)c1,73%
4,CC(C)c1ccc(CN2CCCCC(NC(=O)c3cc(-c4cccc(F)c4)cs3)C2)cc1 (stereo not given),-2.71%
5,Cc1cc(N(C)CCCN(C)C)nc(Nc2ccc(Cl)cc2)n1,-1.04%
6,COc1cccc(OC)c1-c1ccccc1NC(=O)N1CCCc2cc(C)ccc21,2.46%
7,COc1ccc(CNCc2ccc(-c3ccc(-c4nc5cccc(C)c5[nH]4)cc3)cc2)cc1,18.1%
8,COc1ccc(NC(=O)Nc2nc(-c3ccc(Cl)c(C)c3)cs2)cc1N1CCN(C)CC1,0.68%
9,CN(C)CCN(C)Cc1ccc(-c2ccc3c(Nc4ccc(Oc5ccccn5)cc4)ccnc3c2)o1,-2.89%
10,FC(F)(F)c1ccc2[nH]c(-c3ccc(-c4cccc(CN5CCCCC5)c4)cc3)nc2c1,2.89%
11,Cc1cccc2nc(-c3cccc(-c4cccc(CN5CCN(c6ccc(C#N)cn6)CC5)c4)c3)[nH]c12,11.6%
12,Clc1cc(Nc2ccnc3ccc(Br)cc23)ccc1Oc1ccc(Cl)c2ccccc12,3.45%
13,COc1cccc(C2C(C(=O)Nc3ccccc3)=C(C)N=c3sc(=Cc4ccc(O)cc4)c(=O)n32)c1 (stereo not given),19.2%
14,Cc1cccc2nc(-c3ccc(-c4cccc(CNCCc5ccncc5)c4)s3)[nH]c12,3.13%
15,CCOC(=O)N1CCN(CCCNc2c3ccc(Cl)cc3nc3ccc(OC)cc23)CC1,4.11%
16,CC(C)c1ccc(OCC(O)CN(C)C(C)C(O)c2ccccc2)c(Br)c1 (stereo not given),5.55%
17,CC(CN(C)C)C(=O)Nc1cccc(-c2ccc(-c3nc4cc(C(F)(F)F)ccc4[nH]3)cc2)c1 (stereo not given),11%
18,CCCCC([C@@H](Cc1ccc2ccccc2c1)C(=O)N[C@H](C(=O)NC)C(C)(C)C)N(O)C=O (stereo not given in full),0.96%
19,CN1CCC(NC(=O)c2cccc(Nc3cc(Nc4cccc(Br)c4)ncn3)c2)CC1,4.2%
20,c1ccc(C23NC(=Nc4nc5ccccc5[nH]4)NC2(c2ccccc2)NC(=Nc2nc4ccccc4[nH]2)N3)cc1 (stereo not given),3.64%

# Target: Hexose transporter 1 (Plasmodium falciparum) (UniProt O97467)
# Assay: ST_JUDE_LEISH: Cytotoxicity at 2uM final concentration against transgenic Leishmania Mexicana promastigotes LmPfHT that are glucose transport deficient and complemented with the Plasmodium falciparum hexose transporter. Activity is measured by DNA content using SYBR green in vitro
# Assay type: functional
row,SMILES,inhibition
1,O=C(/C=C/c1ccc(Cl)c(Cl)c1)NCCCCCCN1CCCN(C(=O)Nc2cc(F)cc(F)c2)CC1,1.42%
2,O=C1C(c2ccccc2)=C(Nc2ccc(Cl)cc2)c2ccccc21,1.45%
3,Cc1ccc(NC(=O)c2cn(-c3ccccc3)nc2-c2ccc(F)cc2)cc1[N+](=O)[O-],3.28%
4,CCNC(=O)c1ccc(-n2nc(C)cc2-c2ccccc2)cc1,3.31%
5,CSc1ccc(NC(=O)Nc2cc(C)nc3ccccc23)cc1,10.8%
6,Cn1cncc1C(=O)Nc1cccc(-c2cccc(-c3nc4ccccc4[nH]3)c2)c1,4.74%
7,Cc1ccc(O)cc1Nc1ccnc2ccc(C(C)(C)C)cc12,-2.63%
8,CO/C(=C\C=C\c1cc2cc(Cl)c(Cl)cc2[nH]1)C(=O)NC1CC2CCC(C1)N2C (stereo not given),1.93%
9,O=C(/C=C/c1ccccc1Cl)NC1CCC(CN2CCC(c3c[nH]c4ccncc34)CC2)CC1 (stereo not given),0.35%
10,CN(c1ccccc1C(=O)Nc1ccccc1Oc1ccccc1)S(=O)(=O)c1ccccc1,0.41%
11,O=C(/C=C/c1ccc(Cl)c(Cl)c1)NCCCCCN1CC[C@H](NC(=O)/C=C/c2ccccc2)C1,0.86%
12,COc1ccc(Nc2ncc3c(-c4cccc(NC(=O)Cc5cccnc5)c4)c[nH]c3n2)cc1OC,-0.55%
13,O=C(COc1ccc(F)cc1)NC1CCN(c2ccnc3cc(Cl)ccc23)C1 (stereo not given),6.11%
14,O=S(=O)(c1cccc(Cl)c1F)N(CCC(O)(C(F)(F)F)C(F)(F)F)Cc1cccc(O)c1,-1.78%
15,CC(=O)Nc1ccc(CNC2Cc3ccc(-c4ccc(Cl)c(Cl)c4)cc3C2)cc1 (stereo not given),-1.57%
16,COc1ccc(-c2nc(NCc3ccccc3)c3cc(OC)c(OC)cc3n2)cc1,12.1%
17,COc1ccc(-c2ccc(NC(=O)c3ccc(Cl)cc3)cc2)cc1CN1CCCN(C)CC1,4.81%
18,Cc1cccc2nc(-c3cccc(-c4cccc(CNCc5ccc(S(C)(=O)=O)cc5)c4)c3)[nH]c12,0.32%
19,CCCCCCCN(Cc1ccc(OC(C)(C)C(=O)OCC)cc1)C(=O)Nc1ccc(Cl)cc1OCC,0.95%
20,NC1=NC(c2ccccc2)(c2ccccn2)C(=O)N1CCCc1ccccc1 (stereo not given),2.19%

row,SMILES,inhibition
1,COc1cc(Nc2ccnc3cc(-c4ccncc4)ccc23)cc(OC)c1OC,20.7%
2,C=CCc1ccc(C2CCN(CCCCNC(=O)c3ccc(NC(=O)c4ccc(Cl)cc4)cc3)CC2)cc1,0.58%
3,Cc1cc(OCCCN2CCCC2)ccc1NC(=O)COc1ccc(Cl)cc1C(=O)c1cc(C#N)cc(C(F)(F)F)c1,11.6%
4,CC(C)c1ccc(CN2CCCCC(NC(=O)c3cc(-c4cccc(F)c4)cs3)C2)cc1 (stereo not given),3%
5,Cc1cc(N(C)CCCN(C)C)nc(Nc2ccc(Cl)cc2)n1,1.73%
6,COc1cccc(OC)c1-c1ccccc1NC(=O)N1CCCc2cc(C)ccc21,2.69%
7,COc1ccc(CNCc2ccc(-c3ccc(-c4nc5cccc(C)c5[nH]4)cc3)cc2)cc1,17.2%
8,COc1ccc(NC(=O)Nc2nc(-c3ccc(Cl)c(C)c3)cs2)cc1N1CCN(C)CC1,3.54%
9,CN(C)CCN(C)Cc1ccc(-c2ccc3c(Nc4ccc(Oc5ccccn5)cc4)ccnc3c2)o1,-0.77%
10,FC(F)(F)c1ccc2[nH]c(-c3ccc(-c4cccc(CN5CCCCC5)c4)cc3)nc2c1,2.01%
11,Cc1cccc2nc(-c3cccc(-c4cccc(CN5CCN(c6ccc(C#N)cn6)CC5)c4)c3)[nH]c12,10.3%
12,Clc1cc(Nc2ccnc3ccc(Br)cc23)ccc1Oc1ccc(Cl)c2ccccc12,3.8%
13,COc1cccc(C2C(C(=O)Nc3ccccc3)=C(C)N=c3sc(=Cc4ccc(O)cc4)c(=O)n32)c1 (stereo not given),27.8%
14,Cc1cccc2nc(-c3ccc(-c4cccc(CNCCc5ccncc5)c4)s3)[nH]c12,1.49%
15,CCOC(=O)N1CCN(CCCNc2c3ccc(Cl)cc3nc3ccc(OC)cc23)CC1,3.33%
16,CC(C)c1ccc(OCC(O)CN(C)C(C)C(O)c2ccccc2)c(Br)c1 (stereo not given),12.5%
17,CC(CN(C)C)C(=O)Nc1cccc(-c2ccc(-c3nc4cc(C(F)(F)F)ccc4[nH]3)cc2)c1 (stereo not given),9.17%
18,CCCCC([C@@H](Cc1ccc2ccccc2c1)C(=O)N[C@H](C(=O)NC)C(C)(C)C)N(O)C=O (stereo not given in full),-0.31%
19,CN1CCC(NC(=O)c2cccc(Nc3cc(Nc4cccc(Br)c4)ncn3)c2)CC1,3.45%
20,c1ccc(C23NC(=Nc4nc5ccccc5[nH]4)NC2(c2ccccc2)NC(=Nc2nc4ccccc4[nH]2)N3)cc1 (stereo not given),3.18%
